Experiment [1] can be described thus: qHTS assay for small molecule agonists of the p53 signaling pathway (AID 651631; calls by dose curve; also: nearly all actives have a fitted effect of over 15% in size). An outline of the steps:
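Quantitative high-throughput format: 4,000 p53RE-bla HCT-116 cells/well, 5 h pre-incubation, 16 h compound exposure at 37 °C, 2 h room-temperature substrate step, fluorescence intensity measured.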
On the technique in general: qHTS replaces the single test concentration by a dilution series.

Experiment [2] is described as follows: qHTS assay for small molecules that induce genotoxicity in human embryonic kidney cells expressing luciferase-tagged ATAD5 (AID 651632). Also: nearly all actives have a fitted effect of over 15% in size. An outline of the steps: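 Luminescent reporter readout, HEK293T ATAD5-luc line: 16 hr drug exposure (37C, 5% CO2) followed by Amplite, 30 min RT.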
Experiment [3] is described as follows: qHTS assay for small molecule agonists of the p53 signaling pathway - cell viability (AID 651633; calls by dose curve;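 also: p53RE-bla HCT reporter cells with a stable beta-lactamase p53 reporter; series mostly up to about 83 µM; nearly all actives have a fitted effect of over 30% in size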). Summed up:
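p53RE-bla cells, seeded at 4,000 per well and rested 5 h at 37 C/5% CO2, received compounds in DMSO for 16 h at 37 C. CellTiter-Glo was then added, and luminescence was read after 30 min at room temperature to gauge cytotoxicity.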

Experiment [4] in a line: qHTS assay for small molecules that induce genotoxicity in human embryonic kidney cells expressing luciferase-tagged ATAD5 - cell viability (AID 651634; calls by dose curve; also: nearly all actives have a fitted effect of over 25% in size). Summed up:
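Viability read: CellTiter-Fluor fluorescence, 30 min at 37C. Cells: HEK293T, luciferase-tagged ATAD5. Exposure: 15.5 hr, 37C, 5% CO2, compound or DMSO vehicle.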

Experiment [5] is described as follows: qHTS assay for small molecule disruptors of the mitochondrial membrane potential - cell viability (AID 720634; calls by dose curve;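 also: human HepG2 liver cancer cells; series mostly up to about 83 µM; nearly all actives have a fitted effect of over 20% in size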). Summed up: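 HepG2, 1 hr compound, 37 C. ATP luminescence via CellTiter-Glo, 30 min RT, same well as m-MPI.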
Experiment [6] in a line: qHTS assay to test for compound auto fluorescence at 590 nm (red) in HepG2 cells (AID 720674). An outline of the steps:
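Compound auto-fluorescence is scored relative to Rose Bengal sodium, measured at 540/590 nm in live HepG2 cultures after 1 hr compound contact (37 C, 5% CO2).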

Experiment [7] can be described thus: qHTS assay to test for compound auto fluorescence at 535 nm (green) in HepG2 cells (AID 720675).
The nature of experiment [8]: qHTS assay to test for compound auto fluorescence at 590 nm (red) in HEK293 cells (AID 720679). Summed up:
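Intensity at 540nm excitation and 590nm emission is reported as Rose Bengal sodium-equivalent autofluorescence. Measurements followed overnight exposure (37C, 5% CO2) of HEK293 cells, 2,000 per well, to 23 nL compound.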

A short description of experiment [9]: qHTS assay to test for compound auto fluorescence at 535 nm (green) in HEK293 cells (AID 720680).
The nature of experiment [10]: qHTS assay to test for compound auto fluorescence at 460 nm (blue) in HEK293 cell free culture (AID 720681). An outline of the steps: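 Test compounds were pinned into cell-free culture medium (DMEM with 10% FBS) and fluorescence was read directly at Ex/Em 405/460 nm. Signals were expressed as fluorescence equivalents of triamterene, with DMSO vehicle as control.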

Experiment [11] can be described thus: qHTS assay to test for compound auto fluorescence at 590 nm (red) in HEK293 cell free culture (AID 720683). Summed up:
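Tox21 10K library compounds were pinned into cell-free DMEM with 10% FBS and fluorescence was read at excitation 540 nm. Activity is expressed as Rose Bengal sodium equivalency.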

Experiment [12] in a line: qHTS assay to test for compound auto fluorescence at 590 nm (red) in HepG2 cell free culture (AID 720684). Summed up:
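Red fluorescence (540 nm excitation, 590 nm emission) was measured after compound transfer into cell-free MEM supplemented with 10% FBS. Values are equivalencies against Rose Bengal sodium.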

Experiment [13] can be described thus: qHTS assay to test for compound auto fluorescence at 460 nm (blue) in HepG2 cell free culture (AID 720685). Summed up:
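Compound (23 nL) or DMSO pinned into cell-free MEM with 10% FBS; blue fluorescence read at 405/460 nm excitation/emission, expressed as auto-fluorescence equivalency to triamterene.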

Experiment [14] is described as follows: qHTS assay to test for compound auto fluorescence at 460 nm (blue) in HepG2 cells (AID 720687). An outline of the steps: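 Cells (2,000/well in MEM with 10% FBS) attached overnight at 37 C, then were exposed to compound or DMSO for 1 hr at 37 C, 5% CO2. Fluorescence read at Ex/Em 405/460 nm, expressed as triamterene-equivalent signal.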
Experiment [15] can be described thus: qHTS assay for small molecule disruptors of the mitochondrial membrane potential (AID 720635). Also: potency is read from the fitted curve at half-maximal effect. Summed up: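 HepG2 cells (2,000/well) attached overnight at 37C, then took compound for 1 hr at 37C, 5% CO2. Mito-MPS dye was added for 30 min; fluorescence was read at 490/535 nm (monomers) and 540/590 nm (aggregates).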
A short description of experiment [16]: qHTS assay to test for compound auto fluorescence at 460 nm (blue) in HEK293 cells (AID 720678). An outline of the steps:
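HEK293, 2,000 cells/well, 10% dialyzed FBS; attach 4-5 hr 37C; pin compound or DMSO; o/n 37C/5% CO2; fluorescence 405/460 nm; triamterene-equivalent units.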

Experiment [17] can be described thus: qHTS assay to test for compound auto fluorescence at 535 nm (green) in HEK293 cell free culture (AID 720682). Summed up: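 Measurement is a direct plate read of green fluorescence (485 nm in, 535 nm out) after compound addition to serum-supplemented DMEM lacking cells, with fluorescein used to express intensities.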
Experiment [18] addresses Glucocorticoid receptor (Homo sapiens) (UniProt P04150). Nature of the experiment: qHTS assay to identify small molecule agonists of the glucocorticoid receptor (GR) signaling pathway (AID 720691; active = well fitted activation curve with a large enough effect in the signal ratio in the repeat runs, not every such curve was filed as active; the % refers to the signal ratio). Summed up: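 qHTS in GR-bla HeLa cells: 4 h settling at 37 C/5% CO2, 18 h compound incubation at 37 C, 2 h LiveBLAzer B/G FRET substrate at room temperature, fluorescence intensity measured.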

Experiment [19] is described as follows: qHTS assay to test for compound auto fluorescence at 535 nm (green) in HepG2 cell free culture (AID 720686).
Experiment [20] deals with Glucocorticoid receptor (Homo sapiens) (UniProt P04150). Nature of the experiment: qHTS assay to identify small molecule antagonists of the glucocorticoid receptor (GR) signaling pathway (AID 720692; active = well fitted inhibition curve with a large enough effect in the signal ratio in the repeat runs, not every such curve was filed as active; the % refers to the signal ratio). Summed up: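 Inhibition of glucocorticoid signalling is measured in HeLa cells with a GRE-controlled beta-lactamase reporter; cells are co-treated with compound and 5 nM dexamethasone (final) for 18 h before FRET substrate readout.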

Results filed as inconclusive are left out. Calls of active or inactive are those of the source. Unless noted, calls follow the shape of the dose curve; as a rule, active = well fitted curve in the direction sought with a large enough effect in the repeat runs; inconclusive = weak or mixed curves; inactive = no such curve, though single readings can be large; an effect the other way counts as inactive or inconclusive.

Glucocorticoid receptor (Homo sapiens), sequence (P04150 whole entry, looked up): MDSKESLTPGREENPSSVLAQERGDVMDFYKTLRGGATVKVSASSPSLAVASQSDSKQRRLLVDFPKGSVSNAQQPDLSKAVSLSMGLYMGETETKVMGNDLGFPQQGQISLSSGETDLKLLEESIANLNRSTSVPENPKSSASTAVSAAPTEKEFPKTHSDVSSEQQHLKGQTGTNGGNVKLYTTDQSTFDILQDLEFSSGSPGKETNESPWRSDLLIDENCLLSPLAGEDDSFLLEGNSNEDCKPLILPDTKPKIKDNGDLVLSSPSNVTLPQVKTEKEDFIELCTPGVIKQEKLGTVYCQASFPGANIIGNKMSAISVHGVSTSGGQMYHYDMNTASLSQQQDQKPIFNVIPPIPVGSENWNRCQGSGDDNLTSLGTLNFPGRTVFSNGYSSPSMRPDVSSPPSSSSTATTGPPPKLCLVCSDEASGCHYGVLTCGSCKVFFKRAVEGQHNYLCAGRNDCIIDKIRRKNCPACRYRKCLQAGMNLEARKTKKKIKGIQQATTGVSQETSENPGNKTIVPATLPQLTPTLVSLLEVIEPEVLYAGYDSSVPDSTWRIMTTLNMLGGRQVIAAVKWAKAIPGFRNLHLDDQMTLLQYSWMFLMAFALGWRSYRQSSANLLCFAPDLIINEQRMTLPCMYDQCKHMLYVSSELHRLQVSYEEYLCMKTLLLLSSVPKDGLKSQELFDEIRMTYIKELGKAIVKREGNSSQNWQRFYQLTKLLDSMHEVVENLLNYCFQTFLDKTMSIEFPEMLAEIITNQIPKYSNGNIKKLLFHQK

Turning to `O=C1c2ccccc2C(=O)c2ccccc21`, the Potency result in experiment [1], in [2], in [3], in experiment [4] and in [5] was “inactive” in each case. The call in experiment [6], in experiment [7], in experiment [8], in [9], in experiment [10] and in experiment [11] was inactive. The outcome in [12], in experiment [13] and in experiment [14] was inactive.

`CC(=O)Nc1cc([As](=O)(O)O)ccc1O`: the Potency result in experiment [1], in experiment [2], in experiment [3], in experiment [4] and in experiment [15] was “inactive” each time. The result in [6], in [7], in [16], in experiment [8], in experiment [9] and in experiment [10] was inactive. Further, the outcome in [17], in experiment [11], in experiment [12], in experiment [13], in [14] and in experiment [18] was inactive.

Consider `CC(=O)[C@H]1CC[C@H]2[C@@H]3CC[C@H]4C[C@H](O)CC[C@]4(C)[C@H]3C(=O)C[C@]12C`, for which the Potency entry in experiment [1], in experiment [2], in experiment [3], in experiment [4] and in experiment [15] was “inactive” in each case. Besides, the compound was classed as inactive in experiment [6], in [7], in [16], in [8], in experiment [9] and in experiment [10]. In addition, the compound was called inactive in experiment [17], in [11], in [12], in experiment [13], in experiment [19] and in experiment [14].

In the case of `CC(=O)CCc1ccc2c(c1)OCO2`, the Potency entry in [1], in experiment [2], in experiment [3], in [4] and in experiment [15] was “inactive” throughout. Also, the compound was called inactive in [6], in experiment [7], in experiment [16], in [8], in experiment [9] and in [10]. Further, the result in [11], in [12], in experiment [13], in experiment [19], in [14] and in experiment [18] was inactive.

Turning to `CCCCP(CCCC)CCCC`, the Potency entry in [1], in experiment [2], in [3], in experiment [4] and in experiment [5] was “inactive” throughout. The call in experiment [6], in experiment [7], in [8], in [9], in experiment [10] and in experiment [17] was inactive. Also, the result in experiment [11], in experiment [12], in experiment [13], in experiment [19] and in experiment [14] was inactive.

Take `Cc1nnc2n1-c1sc(CCC(=O)N3CCOCC3)cc1C(c1ccccc1Cl)=NC2`: the Potency result in experiment [1], in [2], in experiment [3], in [4] and in [5] was “inactive” throughout. The compound was called inactive in [6], in [7], in [16], in [8], in experiment [10] and in experiment [17]. The call in experiment [11], in [12], in experiment [13], in experiment [19], in experiment [14] and in [18] was inactive.

As to `O=NN1CCN(N=O)CC1`, the Potency entry in [1], in experiment [2], in experiment [3] and in [4] was “inactive” in each case. For the same compound, the compound was classed as inactive in experiment [6], in [7], in experiment [16], in [8], in experiment [9] and in [10]. The result in [11], in experiment [12], in experiment [19] and in [14] was inactive.

In the case of `O=P(O)(Oc1ccccc1)Oc1ccccc1`, the Potency result in experiment [1], in experiment [2], in [3], in experiment [5], in experiment [15] and in [20] was “inactive” each time. The compound was called inactive in experiment [6], in experiment [7], in experiment [16], in experiment [8], in experiment [9] and in experiment [10]. Also, the result in [17], in experiment [11], in experiment [12], in experiment [13], in [19] and in experiment [14] was inactive. Also, the call in experiment [18] was inactive.

Turning to `O=[N+]([O-])c1ccc2c3c(cccc13)CC2`, the Potency result in experiment [1], in experiment [2], in experiment [3] and in experiment [4] was “inactive” each time. Also, the Potency in [15] was 24.3 µM (active). Also, the outcome in experiment [6], in [7], in experiment [16], in experiment [8], in experiment [9] and in experiment [10] was inactive. In addition, the outcome in [17], in [11], in experiment [12], in experiment [19] and in [14] was inactive.

Consider `ClCCOCOCCCl`, for which the Potency entry in [1], in experiment [2], in [3], in experiment [5] and in [15] was “inactive” in each case. Further, the call in [6], in experiment [7], in experiment [16], in experiment [8], in experiment [9] and in [10] was inactive. Besides, the call in experiment [17], in [11], in [12], in experiment [13], in experiment [14] and in experiment [18] was inactive.

As to `CC(N)=S`, the Potency result in experiment [1], in [2], in experiment [3] and in experiment [15] was “inactive” each time. The call in experiment [6], in [7], in experiment [16], in experiment [8], in experiment [9] and in experiment [10] was inactive. The compound was classed as inactive in [11], in experiment [12], in [13], in experiment [19] and in experiment [14].

Turning to `CCOC(=O)N(C)C(=O)CSP(=S)(OCC)OCC`, the Potency entry in experiment [1], in experiment [2] and in experiment [3] was “inactive” each time. In addition, the compound was classed as inactive in experiment [6], in experiment [7], in experiment [16], in experiment [8], in experiment [9] and in experiment [10]. In addition, the compound was called inactive in [11], in experiment [12], in [13], in [19], in experiment [14] and in [18].

For `COC(=O)C(c1ccccc1)C1CCCCN1` (stereo not drawn), the Potency result in experiment [1], in experiment [2], in experiment [4], in [5], in experiment [15] and in experiment [20] was “inactive” in each case. The compound was classed as inactive in [6], in [7], in [16], in experiment [8], in [9] and in experiment [10]. The call in experiment [17], in experiment [11], in experiment [12], in experiment [13], in experiment [19] and in experiment [14] was inactive. Further, the call in experiment [18] was inactive.

In the case of `Cc1cccc(C#N)c1`, the Potency entry in [1], in experiment [2], in [4], in experiment [5] and in [20] was “inactive” each time. In addition, the call in experiment [6], in experiment [7], in [16], in experiment [8], in experiment [9] and in experiment [10] was inactive. Moreover, the outcome in experiment [17], in experiment [11], in experiment [12], in [13], in experiment [19] and in [14] was inactive. The compound was classed as inactive in experiment [18].

With `O=[N+]([O-])c1ccc(CBr)cc1`, the Potency result in experiment [1], in [3], in experiment [4] and in experiment [5] was “inactive” each time. For the same compound, the result in [6], in [7], in experiment [16], in [8], in experiment [9] and in experiment [10] was inactive. For the same compound, the result in experiment [17], in experiment [11], in experiment [12], in experiment [13], in [19] and in [14] was inactive. The outcome in experiment [18] was inactive.
